PAFAH1B2 FP inh: PAFAH1B2 enzyme inhibitors, primary screen, biochemical, fluorescence polarization, human. Platelet-activating factor acetylhydrolase IB subunit alpha2 (Homo sapiens), P68402. recombinant PAFAH1B2, FP-rhodamine activity probe. inhibition, % at 3.39 µM. 340,000 compounds, 1.2% hits. AID 492953, 2010;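 active means inhibition above the mean of all tested compounds plus 3 SD, cut at about 24% in these data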;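 further: 0% = enzyme with DMSO and 100% = wells lacking PAFAH1B2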
PME-1 inh: PME-1 inhibitors via competitive probe labeling, primary screen, biochemical, fluorescence polarization, FP-Rh probe, HTS; Protein phosphatase methylesterase 1 (Homo sapiens), Q9Y570; 320,000 compounds, 0.53% hits; recombinant PME-1; AID 2130, 2009; inhibition, % at 5.9 µM;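 active means inhibition above the campaign mean of all compounds plus 3 SD, cut at about 26% in these data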;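 further: competitive labeling of PME-1 active site by serine hydrolase directed probe; 0% = PME-1 with DMSO and 100% = wells lacking PME-1 enzyme; inhibitors block probe labeling so polarization falls and inhibition rises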
pPAFAH inh: pPAFAH enzyme inhibitors, primary screen, biochemical, fluorescence polarization, human | 330,000 compounds, 1.5% hits | recombinant pPAFAH, FP-rhodamine probe fluorescence polarization | Platelet-activating factor acetylhydrolase (Homo sapiens), Q13093 | inhibition, % at 3.39 µM;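 active means inhibition above the mean inhibition across the screen plus 3 SD, cut at about 25% in these data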;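 further: inhibitors block binding of the rhodamine activity-based probe so polarization drops; 0% = enzyme with DMSO and 100% = wells lacking pPAFAH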
Target sequence (Q13093 whole entry, looked up): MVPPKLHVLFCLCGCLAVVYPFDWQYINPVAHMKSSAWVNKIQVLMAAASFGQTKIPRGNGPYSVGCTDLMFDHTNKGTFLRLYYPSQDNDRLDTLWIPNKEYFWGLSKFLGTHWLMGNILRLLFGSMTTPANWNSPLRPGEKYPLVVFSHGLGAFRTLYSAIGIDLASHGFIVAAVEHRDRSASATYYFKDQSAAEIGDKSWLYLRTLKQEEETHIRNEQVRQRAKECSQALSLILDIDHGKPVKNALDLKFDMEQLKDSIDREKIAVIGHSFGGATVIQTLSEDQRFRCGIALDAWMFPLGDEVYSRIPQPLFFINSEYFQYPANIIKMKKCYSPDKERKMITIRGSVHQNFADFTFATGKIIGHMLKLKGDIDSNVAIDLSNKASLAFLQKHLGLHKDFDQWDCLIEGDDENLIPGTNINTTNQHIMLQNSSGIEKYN
PAFAH1B3 inh: PAFAH1B3 enzyme inhibitors, primary screen, biochemical, fluorescence polarization, human | Platelet-activating factor acetylhydrolase IB subunit alpha1 (Homo sapiens), Q15102 | recombinant PAFAH1B3, FP-rhodamine probe | inhibition, % at 3.39 µM | 340,000 compounds, 0.28% hits | AID 492972, 2010;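 active means inhibition above the screen-wide average of all tested compounds plus 3 SD, cut at about 25% in these data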;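 further: 0% = enzyme with DMSO only and 100% = wells lacking PAFAH1B3 protein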
PAFAH2 FP inh: PAFAH2 enzyme inhibitors, primary screen, biochemical, fluorescence polarization, human; inhibition, % at 3.39 µM; 340,000 compounds, 0.99% hits; AID 492956, 2010; recombinant PAFAH2, FP-rhodamine activity probe;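 active means inhibition above the mean over all tested compounds plus 3 SD, cut at about 30% in these data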;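 further: inhibitors block probe labeling of enzyme so polarization drops; 0% = enzyme with DMSO and 100% = wells lacking PAFAH2 protein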
Fam108B inh: mouse Fam108B serine hydrolase inhibitors, primary screen, counter-screen for RBBP9 inhibitor project, biochemical, fluorescence polarization; recombinant Fam108B, FP-Rh probe fluorescence polarization; 300,000 compounds, 0.33% hits; inhibition, % at 9.51 µM;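 active means inhibition above the screen mean inhibition plus 3 SD, computed separately per campaign, cut at about 18% in these data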;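 further: inhibitors lower polarization as less probe binds the enzyme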
Numbers without * were called inactive; . = not tested or not shown. Rows were chosen to be rich in hits. Some 2.9% of all compounds tested hit in one or more screens of this group.

SMILES	PAFAH1B2 FP inh	PME-1 inh	pPAFAH inh	PAFAH1B3 inh	PAFAH2 FP inh	Fam108B inh
Cc1ccc(C(=O)OCC(=O)c2ccc(CC(=O)N3CCOCC3)s2)cc1C	2	2	27*	3	11	.
O=S(=O)(c1ccc(Br)cc1)N1CCC2(CC1)OCCO2	27*	2	-2	7	8	0
O=C(Nc1ccc2ncccc2c1)c1ccccc1	-7	-3	1	6	-10	-3
C/C(=N\OCC(=O)Nc1ccccc1C(C)(C)C)c1ccc2c(c1)OCCO2	-1	7	4	-6	-5	-6
COc1cc(OC)c(N(C)S(=O)(=O)c2cccc(C(=O)OCC(=O)NCc3ccco3)c2)cc1Cl	4	-2	33*	3	32*	-10
Cc1[nH]n(C(N)=S)c(=O)c1N=Nc1cccc(Cl)c1	9	1	11	11	5	0
COc1ccc(O)c(C(c2c(C)[nH][nH]c2=O)c2c(C)[nH][nH]c2=O)c1	27*	-1	4	38*	11	6
O=C(CCCCCn1c(=S)[nH]c2ccc(N3CCOCC3)cc2c1=O)NCc1ccc2c(c1)OCO2	-2	2	8	11	4	1
O=C(COC(=O)c1ccccc1O)Nc1cc(S(=O)(=O)N2CCCCCC2)ccc1Cl	2	3	6	3	2	.
COc1ccc(S(=O)(=O)Nc2ccccc2C)cc1C(=O)N1CCOCC1	1	-2	26*	3	8	3
NC(CO)C(=O)NNCc1ccc(O)c(O)c1O (stereo not drawn)	6	-17	28*	19	8	6
O=S(=O)(c1ccc(Cl)cc1)N1CCCC1c1nc2ccccc2s1 (stereo not drawn)	7	-3	30*	-1	-1	-1
NC1=NC(=O)/C(=C/c2cn(CCC(=O)O)nc2-c2ccc(Cl)cc2)S1	50*	-5	1	6	5	-3
CN(C(=S)Nc1ccc(Oc2ccccc2)cc1)c1ccc(O)cc1	5	14	27*	8	-9	2
Cc1ccc(-n2c(C)nn(Cc3ccc([N+](=O)[O-])cc3)c2=O)cc1	3	10	-3	7	-10	4
COc1cccc(/C=N/Nc2ccc([N+](=O)[O-])cc2)c1O	-4	6	6	8	0	0
O=C(NCCSCc1ccc(Cl)cc1)c1cccs1	25*	2	8	12	1	-1
C#CCNC(=O)C1=C[C@@H](C2CCCCC2)[C@H](CCCO)[C@@H](OCC)O1	7	1	6	1	-1	2
Cc1cccc(CCNC(=O)C2CCC(=O)N(Cc3ccccc3F)C2)n1 (stereo not drawn)	-2	4	2	3	3	-1
CC(=O)N(/N=C1/C(=O)Nc2ccccc21)c1ccccc1	-2	0	6	7	2	-1
Cc1ccc2nsnc2c1NS(=O)(=O)c1c(C)ccc2nsnc12	6	31*	7	9	6	-3
Cc1ccccc1NC(=O)C1Cc2ccccc2CN1C(=O)OCc1ccccc1 (stereo not drawn)	4	-4	-6	0	-5	-4
Cc1ccc(C)c(NC(=O)COC(=O)c2cccc(S(=O)(=O)N3CCCCC3)c2)c1	4	-2	10	-2	7	2
CCN(CC)C(=O)CSc1nc2c(sc(=S)n2-c2ccccc2)c(=O)n1Cc1ccco1	5	63*	5	0	7	5
COCCn1c(-c2ccc(-c3ccc([N+](=O)[O-])cc3Br)o2)nc2c1c(=O)[nH]c(=O)n2CC(C)C	1	14	29*	6	8	9
COc1ccc(C(=O)N(CCc2ccccc2)Cc2ccccc2)cc1S(=O)(=O)N1CCOCC1	4	2	27*	0	1	2
COc1cc2cc(C(C)(C)O)oc(=O)c2cc1OC	11	-1	33*	9	-13	.
